Assay [1] can be described thus: qHTS assay to test for compound auto fluorescence at 535 nm (green) in HEK293 cells (AID 720680).
Assay [2] is described as follows: qHTS assay to test for compound auto fluorescence at 460 nm (blue) in HEK293 cell free culture (AID 720681). The gist of the method: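 Test compounds were pinned into cell-free culture medium (DMEM with 10% FBS) and fluorescence was read directly at Ex/Em 405/460 nm. Signals were expressed as fluorescence equivalents of triamterene, with DMSO vehicle as control.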

Assay [3] can be described thus: qHTS assay to test for compound auto fluorescence at 535 nm (green) in HEK293 cell free culture (AID 720682). The gist of the method: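 Read-out: 485/535 nm fluorescence intensity, calibrated against fluorescein. Medium only (DMEM + 10% FBS, no cells); test compound or DMSO vehicle added by pintool before plate reading.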
Assay [4] can be described thus: qHTS assay to test for compound auto fluorescence at 590 nm (red) in HEK293 cell free culture (AID 720683). The gist of the method: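 Tox21 10K library compounds were pinned into cell-free DMEM with 10% FBS and fluorescence was read at excitation 540 nm. Activity is expressed as Rose Bengal sodium equivalency.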
Assay [5] in a line: qHTS assay to test for compound auto fluorescence at 590 nm (red) in HepG2 cell free culture (AID 720684). The gist of the method:
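Measured in medium alone (MEM containing 10% FBS) following pintool addition of compound; emission at 590 nm with 540 nm excitation, referenced to Rose Bengal sodium.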

Assay [6] is described as follows: qHTS assay to test for compound auto fluorescence at 460 nm (blue) in HepG2 cell free culture (AID 720685). In a few lines: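 Compound (23 nL) or DMSO pinned into cell-free MEM with 10% FBS; blue fluorescence read at 405/460 nm excitation/emission, expressed as auto-fluorescence equivalency to triamterene.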
Assay [7] in a line: qHTS assay to test for compound auto fluorescence at 535 nm (green) in HepG2 cell free culture (AID 720686).
Assay [8] in a line: qHTS assay to test for compound auto fluorescence at 460 nm (blue) in HepG2 cells (AID 720687). The gist of the method:
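Cells (2,000/well in MEM with 10% FBS) attached overnight at 37 C, then were exposed to compound or DMSO for 1 hr at 37 C, 5% CO2. Fluorescence read at Ex/Em 405/460 nm, expressed as triamterene-equivalent signal.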

Assay [9] deals with Glucocorticoid receptor (Homo sapiens) (UniProt P04150). Nature of the assay: qHTS assay to identify small molecule agonists of the glucocorticoid receptor (GR) signaling pathway (AID 720691; active = well fitted activation curve with a large enough effect in the signal ratio in the repeat runs, not every such curve was filed as active; the % refers to the signal ratio). The gist of the method:
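GR-bla HeLa cells carrying a GRE-driven beta-lactamase reporter, exposed to compounds for 18 h at 37 C. Reporter activation read as fluorescence after 2 h with LiveBLAzer B/G FRET substrate at room temperature.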

Assay [10] has the same target. Briefly: qHTS assay to identify small molecule antagonists of the glucocorticoid receptor (GR) signaling pathway (AID 720692; active = well fitted inhibition curve with a large enough effect in the signal ratio in the repeat runs, not every such curve was filed as active; the % refers to the signal ratio). The gist of the method:
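GR-bla HeLa cells carrying a GRE-driven beta-lactamase reporter received compound after 4 h plating, then dexamethasone (5 nM final). After 18 h at 37C, the FRET substrate was loaded for 2 h at room temperature and fluorescence read.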

A short description of assay [11]: qHTS assay to identify small molecule antagonists of the glucocorticoid receptor (GR) signaling pathway - cell viability counter screen (AID 720693). Note: nearly all actives have a fitted effect of over 55% in size.
The nature of assay [12]: qHTS assay for identifying genotoxic compounds that show differential cytotoxicity against isogenic chicken DT40 cell lines with known DNA damage response pathways - wild type cell line (AID 743012). Note: nearly all actives have a fitted effect of over 60% in size. Note: potency is the fitted concentration of half-maximal effect. The gist of the method: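 Wild-type DT40 cells (300/well) exposed to compounds for 40 hours at 37 C/5% CO2. Viability read by CellTiter-Glo luminescence after 30 min at room temperature.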

Assay [13] in a line: qHTS assay for identifying genotoxic compounds that show differential cytotoxicity against isogenic chicken DT40 cell lines with known DNA damage response pathways - Rev3 mutant cell line (AID 743014). Note: nearly all actives have a fitted effect of over 55% in size. Note: potency is the fitted concentration of half-maximal effect.
Assay [14] in a line: qHTS assay for identifying genotoxic compounds that show differential cytotoxicity against isogenic chicken DT40 cell lines with known DNA damage response pathways - Rad54/Ku70 mutant cell line (AID 743015). Note: nearly all actives have a fitted effect of over 60% in size. Note: potency is the fitted concentration of half-maximal effect.
Assay [15] is described as follows: qHTS assay to identify small molecule antagonists of the androgen receptor (AR) signaling pathway - cell viability counter screen (AID 743033; note: nearly all actives have a fitted effect of over 45% in size).
Assay [16] is described as follows: qHTS assay to identify small molecule antagonists of the thyroid receptor (TR) signaling pathway - cell viability counter screen (AID 743064). Note: nearly all actives have a fitted effect of over 50% in size. Note: potency is the fitted concentration of half-maximal effect. The gist of the method:
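GH3.TRE-Luc rat pituitary cells carrying a TRE-luciferase reporter were treated with compound plus 1 nM T3 (final) for 23.5 h at 37 °C. Viability was then read in the same wells by CellTiter-Fluor fluorescence after a further 30 min.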

In assay [17] the target is Androgen receptor (Homo sapiens) (UniProt P10275). Briefly: qHTS assay to identify small molecule agonists of the androgen receptor (AR) signaling pathway (AID 743036; active = well fitted activation curve with a large enough effect in the signal ratio in the repeat runs, with a control signal flat, not every such curve was filed as active; the % refers to the signal ratio). In a few lines: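 HEK293 cells stably carrying a UAS-driven beta-lactamase reporter (GeneBLAzer AR-UAS-bla-GripTite) were plated at 2,000 cells/well, rested 4 h at 37C, then exposed to compounds in DMSO for 16 h. LiveBLAzer B/G FRET substrate was added for 2 h at room temperature; fluorescence read.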

Assay [18] shares this target. Briefly: qHTS assay to identify small molecule agonists of the androgen receptor (AR) signaling pathway using the MDA cell line (AID 743040; note: nearly all actives have a fitted effect of over 20% in size). The gist of the method: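 Luminescence from ONE-Glo, read after 30 min at room temperature, reflects MMTV-driven luciferase in MDA-kb2 cells (AR- and GR-responsive). Treatment lasted 16 h at 37C, 0% CO2.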
Assay [19] in a line: qHTS assay to identify small molecule antagonists of the androgen receptor (AR) signaling pathway using the MDA cell line - cell viability counter screen (AID 743041; note: nearly all actives have a fitted effect of over 45% in size). The gist of the method: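 Viability counter screen run alongside the AR antagonist reporter: cells seeded 5 h before compound, R1881 added, 16 h incubation at 37C without CO2, fluorescent CellTiter-Fluor signal quantified.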

The target of assay [20] is Androgen receptor (Homo sapiens) (UniProt P10275). Nature of the assay: qHTS assay to identify small molecule antagonists of the androgen receptor (AR) signaling pathway using the MDA cell line (AID 743042; note: nearly all actives have a fitted effect of over 55% in size). The gist of the method: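 MDA-kb2 cells (human breast carcinoma, stably carrying an MMTV-luciferase reporter responsive to AR and GR) were plated at 3,000 cells/well and preincubated 5 hr at 37C, then given compound plus R1881 agonist for 16 h. ONE-Glo luminescence was read.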

Unmarked numbers belong to inactive results. Records with an inconclusive call do not appear. Calls of active or inactive are those of the source. Unless noted, calls come from the whole dose curve; as a rule, active = well fitted curve in the direction sought with a large enough effect in the repeat runs; inconclusive = weak or mixed curves; inactive = no such curve, though single readings can be large; an effect the other way counts as inactive or inconclusive.
% is set by controls: 0 for no effect and ±100 for the full control effect.

Sequence of Glucocorticoid receptor (Homo sapiens) (P04150 whole entry, looked up): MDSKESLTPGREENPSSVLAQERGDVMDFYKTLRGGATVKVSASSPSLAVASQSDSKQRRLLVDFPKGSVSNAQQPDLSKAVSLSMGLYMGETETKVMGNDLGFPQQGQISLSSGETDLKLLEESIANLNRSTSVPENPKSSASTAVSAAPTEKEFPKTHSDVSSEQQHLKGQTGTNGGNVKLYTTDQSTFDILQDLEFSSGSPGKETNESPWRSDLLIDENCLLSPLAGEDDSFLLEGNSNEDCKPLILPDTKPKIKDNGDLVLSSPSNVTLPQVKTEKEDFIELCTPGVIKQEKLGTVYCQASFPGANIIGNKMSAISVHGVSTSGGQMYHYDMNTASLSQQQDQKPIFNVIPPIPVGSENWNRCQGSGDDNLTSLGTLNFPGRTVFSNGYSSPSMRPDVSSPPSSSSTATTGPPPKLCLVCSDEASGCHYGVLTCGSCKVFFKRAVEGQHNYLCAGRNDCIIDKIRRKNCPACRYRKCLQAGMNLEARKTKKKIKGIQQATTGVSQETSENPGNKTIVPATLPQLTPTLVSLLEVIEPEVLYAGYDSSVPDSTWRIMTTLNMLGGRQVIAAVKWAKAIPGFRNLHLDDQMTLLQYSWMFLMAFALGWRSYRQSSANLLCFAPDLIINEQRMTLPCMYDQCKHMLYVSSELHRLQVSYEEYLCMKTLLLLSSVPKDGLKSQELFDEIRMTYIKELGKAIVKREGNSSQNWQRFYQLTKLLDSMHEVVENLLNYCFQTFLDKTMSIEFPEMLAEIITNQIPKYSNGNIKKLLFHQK
Sequence of Androgen receptor (Homo sapiens) (P10275 whole entry, looked up): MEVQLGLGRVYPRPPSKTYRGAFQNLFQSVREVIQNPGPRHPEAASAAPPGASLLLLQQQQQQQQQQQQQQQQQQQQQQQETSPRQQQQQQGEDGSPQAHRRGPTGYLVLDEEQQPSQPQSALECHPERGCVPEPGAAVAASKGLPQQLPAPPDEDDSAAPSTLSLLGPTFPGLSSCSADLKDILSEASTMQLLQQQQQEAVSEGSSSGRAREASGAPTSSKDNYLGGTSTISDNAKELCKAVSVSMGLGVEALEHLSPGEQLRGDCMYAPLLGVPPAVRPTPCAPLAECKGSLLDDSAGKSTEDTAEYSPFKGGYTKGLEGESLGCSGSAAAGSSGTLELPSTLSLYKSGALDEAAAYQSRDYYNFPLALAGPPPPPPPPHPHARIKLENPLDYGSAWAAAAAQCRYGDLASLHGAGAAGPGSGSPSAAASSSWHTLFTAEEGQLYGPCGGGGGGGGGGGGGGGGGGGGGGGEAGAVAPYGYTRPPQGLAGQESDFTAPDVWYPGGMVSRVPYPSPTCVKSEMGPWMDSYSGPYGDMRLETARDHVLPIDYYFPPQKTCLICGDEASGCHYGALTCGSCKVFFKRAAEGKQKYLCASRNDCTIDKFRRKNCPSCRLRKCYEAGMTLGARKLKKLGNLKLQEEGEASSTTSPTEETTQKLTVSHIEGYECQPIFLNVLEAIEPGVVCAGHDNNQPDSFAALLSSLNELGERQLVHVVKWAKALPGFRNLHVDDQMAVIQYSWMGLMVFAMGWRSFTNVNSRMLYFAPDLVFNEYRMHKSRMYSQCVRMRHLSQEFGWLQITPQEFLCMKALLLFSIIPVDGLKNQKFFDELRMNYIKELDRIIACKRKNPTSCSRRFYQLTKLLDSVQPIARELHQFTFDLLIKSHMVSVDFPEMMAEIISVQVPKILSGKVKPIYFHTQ

For the compound `CC1CC(=O)NN=C1c1ccc(NCC(C)(C)NCC(O)COc2cc(Cl)ccc2C#N)cc1` (configuration not stated), the call in assay [1], in assay [3], in assay [4], in assay [5] and in [7] was inactive. The Potency result in [2], in [6], in [8], in [9], in assay [10] and in assay [11] was “inactive” in each case. Further, the Potency result in assay [15] and in [16] was “inactive” in each case. Also, the Potency in assay [12] was 0.668 µM (active); in assay [13], 0.376 µM (active); in [14], 0.668 µM (active).
As for `CCN(CC)CCNC(=O)c1ccc(NC(C)=O)cc1`, the call in assay [1], in [3], in assay [4], in assay [5] and in assay [7] was inactive. Besides, the Potency entry in [2], in assay [6], in assay [8], in assay [9], in assay [10] and in assay [11] was “inactive” in each case. Besides, the Potency entry in assay [12], in [13], in assay [14], in assay [17], in [18] and in [19] was “inactive” each time. For the same compound, the Potency result in [20] is “inactive”.
Turning to `CCOC(=O)OCC`, the result in assay [1], in assay [3], in assay [4], in assay [5] and in [7] was inactive. The Potency entry in assay [2], in assay [6], in [8], in assay [9], in [10] and in assay [11] was “inactive” each time. Further, the Potency entry in [12], in assay [13], in [14], in [15] and in assay [19] was “inactive” each time.
For `O=Cc1c(Cl)cccc1Cl`, the call in assay [1], in [3], in assay [4], in assay [5] and in assay [7] was inactive. Moreover, the Potency result in [2], in assay [6], in [8], in assay [9], in assay [10] and in [11] was “inactive” in each case. Also, the Potency entry in [12], in assay [13], in [14], in [15], in [19] and in assay [16] was “inactive” in each case.
Regarding `CC(C)CCCCCCOC(=O)CCCCC(=O)OCCCCCCC(C)C`, the compound was called inactive in [1], in assay [3], in [4], in [5] and in assay [7]. Besides, the Potency result in assay [2], in [6], in assay [8], in [9], in assay [10] and in assay [11] was “inactive” in each case. For the same compound, the Potency result in [12], in [14], in assay [15] and in [19] was “inactive” throughout. Moreover, in [13], the Potency is 30.6 µM (active).
As to `CCCCC(CC)C(=O)OCCOCCOCCOCCOC(=O)C(CC)CCCC` (configuration not stated), the compound was called inactive in assay [1], in [3], in [4], in [5] and in [7]. Further, the Potency entry in assay [2], in [6], in assay [8], in assay [9], in assay [10] and in assay [11] was “inactive” in each case. Further, the Potency entry in assay [15] and in assay [19] was “inactive” throughout. For the same compound, the Potency in assay [12] is 27.3 µM (active); in assay [13] it was 43.3 µM (active); in assay [14], 30.6 µM (active).
Turning to `CN1CCCN=C1/C=C/c1cccs1`, the call in assay [1], in [3], in assay [4], in assay [5] and in assay [7] was inactive. Moreover, the Potency entry in assay [2], in assay [6], in assay [8], in [9], in [10] and in assay [11] was “inactive” throughout. In addition, the Potency result in assay [12], in assay [14] and in assay [15] was “inactive” in each case.
With `c1ccc(COCc2ccccc2)cc1`, the compound was classed as inactive in assay [1], in assay [3], in assay [4], in [5] and in [7]. In addition, the Potency result in assay [2], in assay [6], in assay [8], in assay [9], in assay [10] and in assay [11] was “inactive” in each case. For the same compound, the Potency result in [12], in assay [13], in [14], in [15] and in assay [19] was “inactive” throughout.
`NC(=O)Cn1c(=O)cc(CCN2CCN(c3nccc4sccc34)CC2)c2ccc(F)cc21`: the outcome in assay [1], in assay [3], in assay [4], in assay [5] and in assay [7] was inactive. Also, the Potency entry in assay [2], in assay [6], in assay [8], in assay [9], in [10] and in assay [11] was “inactive” in each case. Moreover, the Potency result in [19] was “inactive”. For the same compound, the Potency in [12] was 27.3 µM (active); in assay [13] it was 27.3 µM (active); in assay [14] it was 24.3 µM (active).
On to `C1COCO1`, for which the call in assay [1], in assay [3], in assay [4], in [5] and in assay [7] was inactive. In addition, the Potency entry in assay [2], in assay [6], in assay [8], in assay [9], in [10] and in assay [11] was “inactive” throughout. Moreover, the Potency result in [12], in assay [13], in assay [14], in assay [15], in [19] and in assay [16] was “inactive” each time.
On to `CC(C)CCCCCOC(=O)CCCCC(=O)OCCCCCC(C)C`, for which the call in [1], in [3], in assay [4], in [5] and in [7] was inactive. Besides, the Potency result in assay [2], in [6], in [8], in assay [9], in [10] and in assay [11] was “inactive” in each case. Besides, the Potency result in [15], in assay [19] and in assay [16] was “inactive” in each case. Also, the Potency in [12], in assay [13] and in [14] was 61.1 µM (active) in each case.
As for `CCCCCC=CCC=CCCCCCCCC(=O)OCC`, the compound was classed as inactive in assay [1], in [3], in [4], in assay [5] and in assay [7]. Also, the Potency entry in assay [2], in [6], in assay [8], in assay [9], in [10] and in assay [11] was “inactive” throughout. Besides, the Potency result in [12], in assay [13], in [14], in [15], in [19] and in [16] was “inactive” throughout.
Turning to `CNCCCC1c2ccccc2C=Cc2ccccc21`, the fluorescence, % of fluorescein in [1] is 0.0057% [at 18.6 µM]. Moreover, the fluorescence, % of fluorescent control in assay [2] was 0.01% [at 18.6 µM]; in assay [4], -0.009% [at 18.6 µM]; in assay [6], -0.0014% [at 18.6 µM]; in assay [8] it was -0.121% [at 18.6 µM]. The activity change in assay [3] is 0.0344% [at 18.6 µM]. Further, the fluorescence, % of Rose Bengal in assay [5] is 0.549% [at 18.6 µM]. Also, in assay [7], the fluorescence, % of fluorescein control is -0.0217% [at 18.6 µM]. Moreover, the Potency entry in assay [9], in assay [10], in assay [11], in [15] and in assay [19] was “inactive” in each case. Besides, the Potency in assay [12] is 4.52 µM (active); in assay [13] it was 12.7 µM (active); in assay [14], 11.4 µM (active); in [16], 4.52 µM (active).

Source of the values: PubChem BioAssay (Tox21).
